High-throughput results deposited in PubChem by several laboratories.
Compounds with a hit are over-represented: about 3.9% of the library has one in this group of screens.
Anthrax LF prot = inhibitors of Bacillus anthracis lethal factor protease; P15917; multiplex microsphere protease cleavage assay, LF; inhibition, % at 10 µM; 360,000 tested, 0.12% active; AID 588501; also: plate controls were buffer without enzyme for full effect and enzyme alone for no effect
Bead autofluor = counter-screen for toxin protease inhibitors: compound fluorescence; compound autofluorescence counterscreen, microsphere flow cytometry; hits give high values; fluorescence intensity (test concentration not listed); 360,000 tested, 3.1% active; in the data active = fluorescence intensity above about 16000; inconclusive = no clear call, values can overlap the other calls
BoNT A protease = inhibitors of Botulinum neurotoxin A light chain protease | multiplex microsphere protease substrate cleavage, flow cytometry | inhibition, % at 10 µM | 360,000 tested, 0.17% active; also: plate controls were buffer without enzyme for full effect and enzyme alone for no effect
CCHF vOTU inh = blocks the CCHF virus ovarian tumor domain protease; CCHFV vOTU protease, Pep-AMC fluorescence; inhibition, % at 11.5 µM; 370,000 tested, 0.55% active; AID 651958; in the data active = inhibition above about 30%; also: 0% = vehicle wells with enzyme and 100% = no enzyme wells
BoNT-F LC inh = BoNT F light chain protease inhibition; AID 588497; Multiplex microsphere protease cleavage assay, flow cytometry; 360,000 tested, 0.22% active; inhibition, % at 10 µM; in the data active = inhibition above about 35%, passing the limit was not always enough; inconclusive = no clear call, values can overlap the other calls; also: plate controls were buffer without enzyme for full effect and enzyme alone for no effect
3CLpro inhibitor = SARS-CoV 3CLpro protease inhibition; P0C6X7; recombinant SARS-CoV 3CLpro, quenched FRET peptide cleavage; inhibition, % at 6 µM; 290,000 tested, 0.14% active; in the data active = inhibition above about 12%
Active calls of the source: *; u = inconclusive; x = no result shown. Rule as the data show it, unless noted: active = inhibition above about 30%; inconclusive = no clear call, values can overlap the other calls; inactive = below that.

SMILES | Anthrax LF prot | Bead autofluor | BoNT A protease | CCHF vOTU inh | BoNT-F LC inh | 3CLpro inhibitor
Cn1c(CCNC(=O)c2ccco2)nc2cc(NS(=O)(=O)c3ccc(Cl)cc3)ccc21 | -2 | 21550* | -6 | 4 | -6 | -7
Cc1ccc2nc(C3CCN(C(=O)NCc4ccccc4)CC3)[nH]c2c1 | -5 | 17071* | -3 | 15 | -5 | 3
CC1(C)CC(=O)C2=C(C1)OC(N)=C(C#N)C2C1CC=CCC1 (stereo not given) | 0 | 22645* | 3 | x | -1 | 0
O=S(=O)(c1cccc(F)c1)N1CCN(Cc2ccc3c(c2)OCO3)CC1 | -4 | 16310* | 1 | 5 | 4 | 3
CCCn1nc(NC(=O)c2cccs2)c2cc3ccccc3nc21 | 0 | 23719* | -1 | -3 | -2 | -6
Cc1nc(NC(=S)NC(=O)c2cccs2)sc1C(=O)N(C)C | 0 | 22794* | -2 | -11 | -1 | 2
CCC(=O)Nc1ccc(N2CCN(Cc3ccccc3)CC2)cc1 | x | x | x | 9 | x | 2
Cc1ccccc1-c1nc(NCCN(C)C)nc2ccsc12 | -6 | 3755 | 0 | -3 | 2 | x
O=C(CSc1nc2ccccc2c(=O)n1Cc1ccc(C(=O)NC2CC2)cc1)NCc1ccco1 | 1 | 19257* | 3 | 0 | 3 | -4
CN1CCN(C(=O)CCNC(=O)Cn2ccc3ccccc3c2=O)CC1 | -12 | 6370 | 2 | -2 | 4 | 2
O=C(COC(=O)c1ccc(Cl)s1)c1cc2ccccc2o1 | -5 | 20753* | -2 | 9 | -5 | 2
Cc1cc(S(=O)(=O)NCC(C)C)ccc1OCC(=O)NCc1ccccn1 | -2 | 21787* | -3 | -1 | -4 | -5
CCOC(=O)N1CCN(C(=O)c2cccn3c(=O)c4sccc4nc23)CC1 | -8 | 22718* | u | -106 | -3 | 1
CC(C)c1ccc(N(CC(=O)NCCSC(C)(C)C)S(C)(=O)=O)cc1 | u | u | u | 7 | -7 | -2
O=C(NCc1cccs1)c1nn2cccnc2c1Cl | -6 | 2927 | 0 | -6 | -3 | 1
O=C(Cc1ccccc1)NN1C(=O)/C(=C/c2ccccc2C(=O)O)SC1=S | 0 | 2475 | 0 | 7 | -4 | -3
Cc1cccc(NC(=S)NNC(=O)c2ccco2)c1 | -1 | 9510 | 0 | -2 | 1 | 0
C/C(=N\N=C(/N)SC1CC(=O)N(c2ccccc2)C1=O)c1cccs1 (stereo not given) | -2 | 7137 | 0 | 11 | -5 | 3
COc1ccc(-n2c(=O)c3ccccc3n(CC(=O)NC3CCCC3)c2=O)c(OC)c1 | -1 | 21567* | 4 | -3 | 3 | 0
COc1ccc(C(=O)NCc2cccc(Cl)c2)cc1S(=O)(=O)N1CCOCC1 | -5 | 6747 | -1 | -5 | -7 | x
O=C(C[C@H]1C=C[C@@H](NS(=O)(=O)c2ccccc2)[C@@H](CO)O1)NCc1ccc(Cl)c(Cl)c1 | x | x | x | -13 | x | x
Cn1c(=O)oc2cc(S(=O)(=O)N3CCC4(CC3)OCCO4)ccc21 | -2 | 22987* | 3 | -13 | 3 | 1
COC(=O)CCC(=O)NNC(=O)c1cccc(Cl)c1 | -2 | 25239* | -6 | 10 | -7 | 1
COc1ccc(CC(=O)N/N=C(\C)CC(=O)Nc2ccc3c(c2)OCCO3)cc1OC | 5 | 3577 | 1 | -11 | 11 | 0
O=C(O)c1cc(N2C(=O)C3C4C=CC(C4)C3C2=O)ccc1NCc1cccnc1 (stereo not given) | -2 | 23049* | 0 | -6 | -1 | 2
SMILES | Anthrax LF prot | Bead autofluor | BoNT A protease | CCHF vOTU inh | BoNT-F LC inh | 3CLpro inhibitor
CCOC(=O)Cn1c(CN(Cc2ccccc2)Cc2ccccc2)nc2c1c(=O)n(C)c(=O)n2C | -9 | 20766* | 3 | 10 | 4 | 1
CCOc1ccc(-c2nc(S(=O)(=O)c3ccccc3)c(NC)o2)cc1 | -5 | 5222 | -1 | 7 | -4 | 4
O=S(=O)(Cc1ccccc1Cl)c1ncn[nH]1 | 3 | 6250 | 0 | -2 | -1 | 1
O=c1ncn(-c2cccc(F)c2)c2ncccc12 | 0 | 19821* | u | 14 | 1 | 6
CN(CC(=O)Nc1c(Cl)cccc1Cl)C(=O)c1n[nH]c2ccccc12 | -5 | 5807 | -3 | -7 | 0 | x
COc1ccc(Nc2nnc(SCc3cc([N+](=O)[O-])cc4c3OCOC4)s2)cc1 | -1 | 23675* | -1 | -1 | -3 | -2
Cc1ccc(S(=O)(=O)N(C)c2ccc(C(=O)NCCc3ccccc3)cc2)cc1 | 0 | 4904 | 2 | 12 | 9 | -2
Cc1ccccc1-n1nnnc1Sc1nnnn1-c1ccccc1 | 1 | 3503 | 0 | 5 | -7 | -3
Cc1ccc(CC(=O)Nc2nccs2)cc1 | 4 | 3295 | 0 | 13 | 0 | 3
c1ccc(CN=C2CCCc3ccccc3N2)cc1 | -7 | 3809 | 0 | -9 | 2 | x
CN1CCN(S(=O)(=O)c2ccc(Cl)cc2)CC1 | -9 | 3891 | 0 | -12 | -2 | -3
CC1(Cc2ccccc2C#N)C(=O)Nc2ccc(-c3ccccc3)cc21 (stereo not given) | -5 | 3490 | 0 | 7 | -5 | x
CC(C)(C)c1ccc(N2C(=O)Cc3c2nc(N)c(C#N)c3N)cc1 | u | u | u | -1 | u | 5
O=c1c2ccccc2c(/C=N/NS(=O)(=O)c2ccccc2)c(O)n1-c1ccccn1 | 1 | 2128 | 0 | -4 | -2 | -2
CCC(C)Nc1c2c(nc3c(-c4ccccc4)c(C)nn13)CCC2 (stereo not given) | -3 | 22116* | -6 | 1 | -8 | -1
CCC(C)n1c(SC(C)C#N)nc2ccccc2c1=O (stereo not given) | -5 | 9779 | 1 | -8 | -13 | -2
Cc1ccccc1NC(=O)c1c2c(nc3ccccc13)CCC2 | -1 | 5335 | 0 | 6 | -4 | 0
NC(=NCc1ccc2c(c1)OCO2)NC(=O)c1ccccc1 | -8 | 4326 | 6 | 8 | 45* | 5
COc1ccc(C(=O)Nc2cccc3cccnc23)cc1OC | -1 | 23720* | 0 | -6 | -4 | 0
CC(C)(C)C(=O)N(Cc1ccc(Cl)cc1)Cc1cccnc1 | 1 | 5885 | 0 | 7 | -1 | 5
CC(C)(C)N1Cc2nnn(CC3CCCCC3)c2-c2ccccc2S1(=O)=O | x | x | x | 1 | x | x
CCCOc1ccc(N2C(=O)CC(N3CCN(c4nc5ccccc5s4)CC3)C2=O)cc1 (stereo not given) | 1 | 4860 | 0 | 6 | -11 | 3
Cc1cccc(C)c1NC(=O)CSc1nnc(Cn2nnc(-c3ccccc3)n2)n1-c1ccccc1 | 1 | 19692* | u | 3 | 0 | 1
CCCOc1ccc(C(=O)CCC(=O)NNC(=O)c2cccs2)cc1 | 8 | 3736 | 0 | 4 | 4 | x
O=C(NC1CCCCC1)c1ccc(S(=O)(=O)N2CCCC2)cc1 | -2 | 16946* | u | -19 | -4 | 1
O=c1[nH]c(-c2ccccc2)nnc1-c1ccccc1 | -3 | 4388 | 0 | 17 | -3 | -3
Nc1nnc(CC2=CCCCC2)s1 | -9 | 22203* | -2 | 11 | -3 | -4
CCc1c(C)sc(NC(=O)OC)c1C(N)=O | 2 | 17066* | -1 | -5 | -1 | -4
COc1ccc(C2C(C(=O)c3sc(C)nc3C)=C(O)C(=O)N2CCCn2ccnc2)cc1OC (stereo not given) | -1 | 20435* | 0 | 1 | -2 | -2
